The values that follow come from PubChem BioAssay AID488890 (Southern Research Specialized Biocontainment Screening …, 2010).

About 1,300 (0.41%) of roughly 320,000 compounds were called active. Not shown: some 3% with an inconclusive outcome. The rule behind the calls is not given here. These entries were drawn from the full list. Measured potencies and affinities stand elsewhere.

The nature of the assay: growth inhibition of non-replicating M. tuberculosis (AID 488890).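 Note: plate controls were DMSO cells for no effect and high antibiotic wells for full effect.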 To be noted: Mycobacterium tuberculosis non-replicating, at 25 µM, stronger effect = higher value.
`CN(C(=O)CN1C(=O)S/C(=C\c2ccc(F)cc2)C1=O)C1CCS(=O)(=O)C1` (stereo not drawn): the inhibition was -4.74%.

Turning to `COc1ccccc1CNC(=O)COc1ccccc1C`, the inhibition came to 10%.

In the case of `Cc1occc1C(=O)N=Nc1c(O)[nH]c2ccc(Br)cc12`, the inhibition was -11.3%.

`N=C(N)N=Nc1c(O)[nH]c2ccc(Br)cc12`: the inhibition came to 46%.

With `O=C(Nc1ccc(Br)c(Br)c1)C1CCCO1` (stereo not drawn), the inhibition was determined as 40.5%.

Regarding `Clc1ccc(N2CCN(Cc3ccc(Br)o3)CC2)cc1`, the inhibition came to 75.9%.

As to `O=[N+]([O-])c1cc2c(cc1CN1CCN(c3ccc(F)cc3)CC1)OCO2`, the inhibition came to 12.8%.

Take `Clc1ccc(N2CCN(Cc3ccco3)CC2)cc1`: the inhibition was 69.8%.

As for `O=[N+]([O-])c1ccc(CN2CCN(c3ccc([N+](=O)[O-])cc3)CC2)cc1`, the inhibition worked out at 73.8%.

`O=[N+]([O-])c1ccc(N2CCN(c3ccc(F)cc3)CC2)cc1`: the inhibition was 24.2%.

Take `O=[N+]([O-])c1ccccc1-c1ccc(CN2CCN(c3ccccc3)CC2)o1`: the inhibition stood at 36.3%.

Consider `O=[N+]([O-])c1ccc(N2CCN(Cc3ccc(Br)o3)CC2)cc1`, for which the inhibition turned out to be 78.8%.

Turning to `O=[N+]([O-])c1cccc(-c2ccc(CN3CCN(c4ccccc4)CC3)o2)c1`, the inhibition was 36.7%.

Turning to `Cc1cc(C)cc(NC(=O)Cn2c(=O)oc3cc(S(=O)(=O)N4CC(C)CC(C)C4)ccc32)c1` (stereo not drawn), the inhibition came to 12.4%.

Regarding `COc1ccc(N/C(=N\c2nc(C)cc(C)n2)NC(C)=O)cc1OC`, the inhibition was -5.13%.

In the case of `COC(/C=C/Nc1ccc(C)c(C)c1)=C(C#N)C#N`, the inhibition was -13.9%.

With `COc1cccc(CNCC(O)(c2ccc(Cl)cc2)c2ccc(Cl)cc2)c1`, the inhibition was 31.2%.

Consider `Cc1ccc(C(=O)N(Cc2ccccc2)C(C)(C)C)cc1C`, for which the inhibition turned out to be 14%.

As for `CC(=O)Nc1ccc(NC(=O)CSc2nnc(-c3ccc4c(c3)OCO4)o2)cc1`, the inhibition turned out to be 14.8%.

As to `CCCC(c1nnnn1CCc1ccccc1)N1CCC(C(N)=O)CC1` (stereo not drawn), the inhibition was 8.84%.

For `O=C(N/N=C/c1cccnc1)c1cccc(NC(=O)c2ccccc2Cl)c1`, the inhibition was -2.18%.

On to `CCN(C(=O)c1c(-c2ccccc2)noc1C)c1ccccc1`, for which the inhibition is -7.88%.

`COc1ccc(CC(=O)Nc2cc(C)on2)cc1OC`: the inhibition is -12.5%.

As for `COc1ccc(C(=O)Nc2cc(C(=O)O)cc(C(=O)O)c2)cc1Cl`, the inhibition amounted to 1.97%.

Turning to `Cc1sc(NC(=O)C2CC=CCC2C(=O)O)c(C(=O)OC(C)C)c1C` (stereo not drawn), the inhibition was 24.5%.

Regarding `C=CCn1c(=O)c(C(=O)Nc2ccc(C)cc2)c(O)c2ccccc21`, the inhibition was -32%.

With `CCn1c(=O)c(C(=O)Nc2ccccc2)c(O)c2ccccc21`, the inhibition amounted to 23%.

Consider `C=CCn1c(=O)c(C(=O)Nc2ncccc2O)c(O)c2ccccc21`, for which the inhibition was 27.2%.

Regarding `CC(C)Cn1c(=O)c(C(=O)Nc2cnccn2)c(O)c2ccccc21`, the inhibition is -0.18%.

For `C/C(=N\OCC(=O)OCC(=O)Nc1cc(S(C)(=O)=O)ccc1Cl)c1ccc2c(c1)OCO2`, the inhibition was 7.45%.

As to `Cc1ccccc1NC(=O)c1ccc(Cl)c(NC(=O)c2cccnc2)c1`, the inhibition is -8.32%.

As to `C[C@H](NC(=O)OC(C)(C)C)c1nnc(SCC(=O)Nc2cccc(Cl)c2)o1`, the inhibition worked out at 16.3%.

With `O=C(COc1ccccc1)N=C1SC2CS(=O)(=O)CC2N1c1cccc(F)c1` (stereo not drawn), the inhibition was 1.19%.

Regarding `Cc1oc2cc(OC(C)C(=O)O)ccc2c(=O)c1Oc1ccccc1` (stereo not drawn), the inhibition is -10.2%.

Regarding `CCOc1ccc2c(=O)c(Oc3ccccc3)c(C)oc2c1`, the inhibition turned out to be 57%.

As for `CC(=O)Oc1ccc2c(=O)c(-c3ccccc3)coc2c1`, the inhibition turned out to be 15.7%.

As for `COc1ccc2c(=O)c(-c3ccccc3)coc2c1`, the inhibition worked out at 12.5%.

Turning to `CCCOc1ccc2c(C)c(CC(=O)OC)c(=O)oc2c1`, the inhibition turned out to be 3.51%.

Turning to `CC(C)Oc1ccc2c(=O)c(-c3ccccc3)coc2c1`, the inhibition amounted to 22.2%.

As for `CCc1c(C)c2ccc(OCC(N)=O)cc2oc1=O`, the inhibition came out at 10.3%.

As for `CCN(CC)C(=O)Oc1ccc2c(=O)c(-c3ccccc3)coc2c1`, the inhibition was found to be 62.3%.

Turning to `CCN(CC)C(=O)CN(c1ccc(Cl)cc1)S(=O)(=O)c1ccccc1`, the inhibition is 3.57%.

On to `NS(=O)(=O)c1ccc(NC(=O)c2cccc(Cl)c2)cc1`, for which the inhibition is -6.52%.

Turning to `Cc1ccc(SCCC(=O)Nc2ccccc2C(=O)NC2CCCCC2)cc1`, the inhibition was -25.9%.

Regarding `Cc1cc(C)c(NC(=O)CN(C)S(=O)(=O)c2ccc3c(c2)n(C)c(=O)c(=O)n3C)c(C)c1`, the inhibition is -2.46%.

For `C=CCN1CC(O)=C(c2ccccc2)C1=N`, the inhibition was -5.76%.

As to `CN(C)C(=O)CSc1nnc(-c2cccnc2)n1-c1ccccc1`, the inhibition was -19.8%.

For `Cc1ccc2ncnc(Nc3ccc(C)c(C)c3)c2c1`, the inhibition came to 17.8%.

`O=C(COC(=O)c1ccco1)Nc1nnc(-c2ccccc2)o1`: the inhibition stood at 4.16%.

With `Cc1ccc(-c2nnc(COC(=O)c3ccco3)o2)cc1`, the inhibition was determined as 60.2%.

With `O=C(OCc1nnc(-c2ccccc2)o1)c1ccco1`, the inhibition amounted to 76.9%.

As for `CC(=NNC(=O)CSc1nc2ccccc2o1)c1ccco1`, the inhibition amounted to 13.5%.

Regarding `O=C(CSc1nc2ccccc2o1)N1CCN(C(=O)c2ccco2)CC1`, the inhibition was 7.29%.

As to `COc1ccc(-c2nnc(SCC(=O)c3cccs3)o2)cc1`, the inhibition was 63.8%.

Consider `NC(=O)CSc1nnc(-c2ccncc2)o1`, for which the inhibition stood at 1.06%.

Turning to `O=C(OCC#CCSc1nnc(-c2cccc3ccccc23)o1)c1cc2ccccc2o1`, the inhibition is 71.3%.

As to `N#Cc1ccc(-c2ccc(F)cc2)nc1Oc1ccccc1`, the inhibition was 2.75%.

Take `Cc1onc(-c2c(Cl)cccc2Cl)c1C(=O)NNc1ccccc1`: the inhibition came out at 77.8%.

With `CCC(CC)c1nnc(NC(=O)CS(=O)(=O)c2ccccc2)s1`, the inhibition was -1.72%.

For `COCCOC(=O)c1c(NC(=O)CN2CCCc3ccccc32)sc(C(N)=O)c1C`, the inhibition was determined as 22.6%.

On to `COc1ccc(N(CC(=O)NC2CCCC2)C(=O)c2ccc(N3CCCCC3)nc2)cc1`, for which the inhibition is 11%.

As to `COCc1nnc(NC(=O)c2cc3ccccc3o2)s1`, the inhibition worked out at 8.81%.

In the case of `CC(C)c1nnc(NC(=O)c2cc3ccccc3o2)s1`, the inhibition was -9.61%.

With `CCCc1nnc(NC(=O)c2cc3ccccc3o2)s1`, the inhibition turned out to be 16.7%.

For the molecule `O=C(NNC(=O)c1cc2cc(Br)ccc2oc1=O)c1ccc(O)cc1O`, the inhibition amounted to 23.6%.

For the molecule `Cc1cccnc1NC(=O)c1cc2ccccc2oc1=O`, the inhibition was found to be 66.8%.

Take `Cc1nnc(NC(=O)c2cc3ccccc3o2)s1`: the inhibition is 16.8%.

As for `c1cc2c3c(cccc3c1)NC(c1ccc3c(c1)OCO3)N2`, the inhibition was 12.1%.

For `CC1(C)Cc2c(c(-c3ccccc3)nc(N3CCOCC3)c2C(N)=O)CO1`, the inhibition amounted to 0.34%.

Take `CCCOc1ccc(-c2c(C(=O)N/N=C/c3ccc(OCC)cc3)nnn2-c2nonc2N)cc1`: the inhibition turned out to be 8.95%.

Regarding `COc1ccc(NC(=O)CSc2ccc3nnc(-c4ccccn4)n3n2)cc1OC`, the inhibition is -12%.

Consider `COc1ccc2[nH]c(CN3CCC(CO)(CCOc4ccccc4)CC3)c(C)c2c1`, for which the inhibition was determined as 48.7%.

Consider `Cc1nn(C)cc1CN1CCC(CO)(CCOc2ccccc2)CC1`, for which the inhibition is -0.6%.

What is called inhibition is the relative decrease from the control value, in per cent.
